# Source: paper PMC7819943, “Rice protein-binding microarrays: a tool to detect cis-acting elements near promoter regions in rice”
# Over roughly 39,000 sequences, “fluorescence intensity (a.u.)” has its median near 4,300; the highest 2% begin near 39,000. The sample as a whole holds a higher share of the highest values than the screen did.
# Target: T1, OsSMF1 (Oryza sativa, UniProt Q6ZLB0 1-436)
# T1 sequence: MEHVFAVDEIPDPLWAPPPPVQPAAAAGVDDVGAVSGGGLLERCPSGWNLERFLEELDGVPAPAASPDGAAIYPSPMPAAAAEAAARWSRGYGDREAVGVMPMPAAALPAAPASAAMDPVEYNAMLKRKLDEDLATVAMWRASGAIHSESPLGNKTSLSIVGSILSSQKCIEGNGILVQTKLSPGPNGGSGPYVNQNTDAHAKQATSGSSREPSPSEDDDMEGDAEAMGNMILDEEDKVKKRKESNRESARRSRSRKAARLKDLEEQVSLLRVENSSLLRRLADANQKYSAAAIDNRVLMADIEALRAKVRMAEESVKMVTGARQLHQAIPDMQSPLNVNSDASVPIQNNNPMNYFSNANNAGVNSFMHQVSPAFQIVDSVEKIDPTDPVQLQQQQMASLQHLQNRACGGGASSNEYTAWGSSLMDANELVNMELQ
# Assay: protein-binding microarray (RPBM); PBS, 2% BSA, 51.3 ng/ul salmon testes DNA, 50 uM zinc acetate, 200 nM TF, 25 C, 1 h; high values mean tight binding
# Conditions: protein: recombinant; tags: N-terminal polyhistidine and DsRed monomer fusion (pET32a); chain copies: 2; label: CyDye5-dUTP incorporated in the synthesized complementary strand; 3' TTTTT single-stranded linker to array surface; dsDNA, one strand shown
# In short: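 Transcription factors were made in E. coli BL21-CodonPlus as N-terminal fusions to a polyhistidine tag and DsRed, then purified on Ni–NTA. After primer extension with Cy5-dUTP and blocking with 2% BSA, a custom Agilent array was exposed for 1 h at 25 °C to 200 nM protein in PBS, 2% BSA, salmon testes DNA and 50 µM zinc acetate. Washed arrays were scanned on an Axon 4000B, and the binding signal is per-feature fluorescence intensity in arbitrary units.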
row,Sequence,binding signal
1,AACTTCTCAATGTGTGGCCCCGAGCTGTGGCTTCACAGCTCGGAGTCACCTAGTGCAG,63300 fluorescence intensity (a.u.)
2,GACATGAATTTTCCATCATATATTCATGCGGTTCATTATGCGGAGTCACCTAGTGCAG,4430 fluorescence intensity (a.u.)
3,CATATTCTGATATTCCCATCCACGTCAGCATTTCCCCACCCGGAGTCACCTAGTGCAG,41000 fluorescence intensity (a.u.)
4,AGACCGCTCGCGCGTACGTGACGCGATCGGGCAGCGCGGGCGGAGTCACCTAGTGCAG,4060 fluorescence intensity (a.u.)
5,GTGTCATTTCATTCACTGGTCGGCTATATCTGGGCATATGCGGAGTCACCTAGTGCAG,53800 fluorescence intensity (a.u.)
6,CTAGAAGTTACCAAGGTACCAGAGCAGACACCTAAGCAGCCGGAGTCACCTAGTGCAG,3370 fluorescence intensity (a.u.)
7,GATGATGATGATGATGATGATGAGAAGGTGGTGCCGCCGCCGGAGTCACCTAGTGCAG,4280 fluorescence intensity (a.u.)
8,GATTAATACGACTACTGTCATACGTACTGTACATGTCATGCGGAGTCACCTAGTGCAG,3720 fluorescence intensity (a.u.)
9,GTGTGAGGTTCATGCTGGGCGGTGACGCGACGGCGGAGACCGGAGTCACCTAGTGCAG,6730 fluorescence intensity (a.u.)
10,TCTATAAATATGATGTGGCTATGTACTCAGTACTCACCTGCGGAGTCACCTAGTGCAG,6690 fluorescence intensity (a.u.)
11,CGGTGACGACCACCCCACCTCACGATCCAACGGCCAATACCGGAGTCACCTAGTGCAG,4080 fluorescence intensity (a.u.)
12,GCCACGCCCAACCCGTGTCACTGTCACGTGGGCCCCACCCCGGAGTCACCTAGTGCAG,7720 fluorescence intensity (a.u.)
13,AGGATTTCATGTGTTTTGGTTAACATATTCATGTGTGTCTCGGAGTCACCTAGTGCAG,3500 fluorescence intensity (a.u.)
14,TATCCAAAATTTCATCCAACTCTTGTGGGAGAAACGGACACGGAGTCACCTAGTGCAG,39500 fluorescence intensity (a.u.)
15,TTATGTTTGAATTTAAGTTTTGAGTTTTGTTGCGTGCGCACGGAGTCACCTAGTGCAG,28800 fluorescence intensity (a.u.)
16,GAGAAAGGGTGTTGACGTGGCATCCTGACATGTGGGGTCCCGGAGTCACCTAGTGCAG,15100 fluorescence intensity (a.u.)
17,GCACCAGCGGTCCTCAAACTTGTAAGGGTGTGTCATCTAGCGGAGTCACCTAGTGCAG,3660 fluorescence intensity (a.u.)
18,AAAATCATACGAACGGAAAAGCAAAAGATAGAAGCCAAAACGGAGTCACCTAGTGCAG,16500 fluorescence intensity (a.u.)
19,TTCTATTTTCGCATGTGGCATTTGTGGCTGCTTGCTAGACCGGAGTCACCTAGTGCAG,3690 fluorescence intensity (a.u.)
20,GGAGGAGGAGGAGGAGGGAGATGGTGGCGAGCTGACTTGGCGGAGTCACCTAGTGCAG,4090 fluorescence intensity (a.u.)
21,GGGCCAAATTTTATCGAGAAGATTAGACACGAGTATGGGCCGGAGTCACCTAGTGCAG,47600 fluorescence intensity (a.u.)
22,TTTAGTAGTTTGAAAAGCATACGCGCGGAAACCGAGCAAGCGGAGTCACCTAGTGCAG,3190 fluorescence intensity (a.u.)
23,ACCTCCTCCACCTCCATGGCTCACCACCACGTACAGCAAACGGAGTCACCTAGTGCAG,3360 fluorescence intensity (a.u.)
